These results are taken from PubChem BioAssay (NCI).

About 79,000 compounds went through this panel and 15% of them were active in at least one assay; those are over-represented in the sample as a whole. Values without a mark were called inactive. Calls of active or inactive are those of the source. Cut-off read from the data, not from the text of the source: active = growth inhibition above about 70%; inactive = the rest. Where a SMILES comes first, the peptide text is derived from it. [ ]: non-standard residue; d: D form. The star is where a group is joined. mTyr = N[CH](Cc1cccc(O)c1)C(=O)O; Cbz = O=C(OCc1ccccc1)*; OBn = c1ccc(CO*)cc1

One test is described as follows: NCI Yeast Anticancer Drug Screen. Data for the bub3 strain (AID 167). The following applies: S. cerevisiae bub3 mutant strain, at 5.0 µM (retest, dose inferred, filed as 0.5), stronger effect = higher value. The procedure, abridged: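 Inhibition values come from growth of compound-treated mutant yeast normalised to vehicle-treated controls.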
Take `CC12CCC(c3sc(N)c(C#N)c31)C2(C)C` (stereo not given): the growth inhibition was -15%.

`O=C1/C(=C/c2cccc(F)c2)CCCc2ccccc21`: the growth inhibition was 14%.

Take `CC(=O)N[C@H]1CC[C@H]2[C@@H]3CCC4=CC(=O)CC[C@]4(C)[C@H]3CC[C@]12C`: the growth inhibition is -1%.

As for `C/C(=N/O)c1ccc2c(c1)C(=NO)c1cc(/C(C)=N/O)ccc1-2`, the growth inhibition was 21%.

As to `Cc1cccc(N2C(c3ccccc3)c3ccc(C)cc3NS2=O)c1` (stereo not given), the growth inhibition is -2%.

Take `[Pt].c1ccc(P(CCP(CCP(c2ccccc2)c2ccccc2)CCP(c2ccccc2)c2ccccc2)c2ccccc2)cc1`: the growth inhibition was 0%.

As for `Cc1cc(I)ccc1NC(=S)Nc1ccccc1F`, the growth inhibition was 5%.

Take `FC(F)(F)c1ccccc1NC(=S)SCc1ccc(Cl)cc1`: the growth inhibition was 14%.

In the case of `COC(=O)C1(C)CC2C(C)(CCC3(C)C4=CC=C5C(=CC(=O)C(O)=C5C)C4(C)CCC23C)CC1O` (stereo not given), the growth inhibition is 75% (active).

As to `CC1CCC(=NNC(N)=O)CC1` (stereo not given), the growth inhibition is -3%.

For the compound `CCOC(=O)C(NS(=O)(=O)c1ccccc1)(C(F)(F)F)P(=O)(OCC(C)C)OCC(C)C` (stereo not given), the growth inhibition was 4%.

For `O=[N+]([O-])c1ccc(/C=N/NC2=CS(=O)(=O)C=C2)cc1`, the growth inhibition was -4%.

Regarding `CC(C)c1ccc2c(c1)CCC1C(C)(CNC(=O)S)CCCC21C.[Zn+2]` (stereo not given), the growth inhibition was 6%.

As to `Cc1ccc(N=Nc2sc(N)nc2C)cc1C`, the growth inhibition is -62%.

For `CC(C)(C)C1CCC2c3c([nH]c4ccccc34)C3C(=O)N(c4ccc(C(=O)O)cc4)C(=O)C3C2C1` (stereo not given), the growth inhibition was 74% (active).

For `O=C(CBr)Nc1ccc(Cc2ccc(NC(=O)CBr)cc2)cc1`, the growth inhibition is 17%.

For `O=c1[nH]c2c([N+](=O)[O-])cc(Cl)cc2nc1/C=C(\O)c1ccc(Cl)cc1`, the growth inhibition was 17%.

Regarding `CCOC(=O)C1=C(N)N(S(=O)(=O)c2ccc(C)cc2)CCC(C(=O)OC)=C1`, the growth inhibition was 1%.

Turning to `CC(C)=CC(=O)OC(CCCc1ccccc1)c1ccc2c(c1)OCO2` (stereo not given), the growth inhibition was 35%.

Regarding `OCCN(CCO)c1cc(/C=C/c2ccnc3ccccc23)nc2ccccc12`, the growth inhibition is 1%.

`CCCCCCCCCCCC(=O)OCC1CO1` (stereo not given): the growth inhibition is 9%.

Turning to `CCCCCCCCCCCCCCCCCC1=NCCN1`, the growth inhibition is 8%.

Regarding `CC(=O)OCC1OC(OC2C=C(O[Si](C)(C)C)C[C@H]3C(=O)C=CC(=O)[C@@H]23)C(OC(C)=O)C(OC(C)=O)C1OC(C)=O` (stereo not given in full), the growth inhibition is 3%.

With `C[C@]12CC[C@H]3[C@@H](CCC4=CC(=O)CC[C@@]43C)[C@@H]1CC[C@@H]2C(=O)C=O`, the growth inhibition is 1%.

`CCCCCC(O)C(C)CO` (stereo not given): the growth inhibition was 0%.

With `CC(=O)Oc1ccc(-c2ccccc2)cc1Br`, the growth inhibition is 10%.

`COC(=O)C(Cc1cccc(O)c1)NC(=O)C(CC(=O)OCc1ccccc1)NC(=O)OCc1ccccc1` (stereo not given) (Cbz-Asp(OBn)-[mTyr]-OMe; configuration not given here): the growth inhibition was -10%.

`CCC(CO)Nc1nc2cc(Br)ccc2c2ccc(Br)cc12` (stereo not given): the growth inhibition was 47%.

With `Cc1cc(Br)ccc1NC(=O)/C=C/C(=O)O`, the growth inhibition was -4%.

With `CCO/C=C1N=C(/C=C/c2ccccc2Cl)OC/1=O`, the growth inhibition was 13%.

As to `O=S(=O)(Nc1ccccc1C(F)(F)F)c1ccc(F)cc1`, the growth inhibition is -16%.

As for `N#CSCC(=O)c1ccc2ccccc2c1`, the growth inhibition was 97% (active).

In the case of `O=[N+]([O-])/C(Cl)=C(\Nc1ccccc1)C(Cl)=C(Cl)Cl`, the growth inhibition is 76% (active).

Turning to `C/C(=N/NC(=O)c1ccccc1S(N)(=O)=O)C(CN1CCCCC1)C(C1=C(O)C2C=CC=CC2OC1=O)c1ccccc1` (stereo not given), the growth inhibition was 31%.

For the compound `N#Cc1c([N+](=O)[O-])cc(C(F)(F)F)cc1[N+](=O)[O-]`, the growth inhibition is 92% (active).

Regarding `CCCCCCCCCCCCO`, the growth inhibition was -6%.

Regarding `S=C(N/N=C/c1ccccn1)N1CC2CCC(CC2)C1`, the growth inhibition was 99% (active).

As to `ClC1(c2ccccc2)c2ccccc2-c2ccccc21`, the growth inhibition is 4%.

On to `Cc1ccc(SCC#CC#CCS(=O)c2ccc(C)cc2)cc1` (stereo not given), for which the growth inhibition was 82% (active).

On to `CCCCCCCOc1ccc(C=O)cc1OC`, for which the growth inhibition is -1%.

Still in this test, the particulars now being: S. cerevisiae bub3 mutant strain, at 50.0 µM (retest, dose inferred, filed as 5.0), stronger effect = higher value.
For the compound `CC12CCC(c3sc(N)c(C#N)c31)C2(C)C` (stereo not given), the growth inhibition was -20%.

Regarding `O=C1/C(=C/c2cccc(F)c2)CCCc2ccccc21`, the growth inhibition is 81% (active).

Turning to `CC(=O)N[C@H]1CC[C@H]2[C@@H]3CCC4=CC(=O)CC[C@]4(C)[C@H]3CC[C@]12C`, the growth inhibition was 97% (active).

On to `C/C(=N/O)c1ccc2c(c1)C(=NO)c1cc(/C(C)=N/O)ccc1-2`, for which the growth inhibition was 98% (active).

Regarding `Cc1cccc(N2C(c3ccccc3)c3ccc(C)cc3NS2=O)c1` (stereo not given), the growth inhibition was -1%.

On to `[Pt].c1ccc(P(CCP(CCP(c2ccccc2)c2ccccc2)CCP(c2ccccc2)c2ccccc2)c2ccccc2)cc1`, for which the growth inhibition was 92% (active).

In the case of `Cc1cc(I)ccc1NC(=S)Nc1ccccc1F`, the growth inhibition is 86% (active).

As to `FC(F)(F)c1ccccc1NC(=S)SCc1ccc(Cl)cc1`, the growth inhibition is 90% (active).

Regarding `COC(=O)C1(C)CC2C(C)(CCC3(C)C4=CC=C5C(=CC(=O)C(O)=C5C)C4(C)CCC23C)CC1O` (stereo not given), the growth inhibition was 98% (active).

Turning to `CC1CCC(=NNC(N)=O)CC1` (stereo not given), the growth inhibition was -3%.

With `CCOC(=O)C(NS(=O)(=O)c1ccccc1)(C(F)(F)F)P(=O)(OCC(C)C)OCC(C)C` (stereo not given), the growth inhibition was 0%.

With `O=[N+]([O-])c1ccc(/C=N/NC2=CS(=O)(=O)C=C2)cc1`, the growth inhibition is 5%.

As to `CC(C)c1ccc2c(c1)CCC1C(C)(CNC(=O)S)CCCC21C.[Zn+2]` (stereo not given), the growth inhibition is 35%.

Regarding `Cc1ccc(N=Nc2sc(N)nc2C)cc1C`, the growth inhibition was -12%.

For `CC(C)(C)C1CCC2c3c([nH]c4ccccc34)C3C(=O)N(c4ccc(C(=O)O)cc4)C(=O)C3C2C1` (stereo not given), the growth inhibition was 99% (active).

Regarding `O=C(CBr)Nc1ccc(Cc2ccc(NC(=O)CBr)cc2)cc1`, the growth inhibition was 0%.

On to `O=c1[nH]c2c([N+](=O)[O-])cc(Cl)cc2nc1/C=C(\O)c1ccc(Cl)cc1`, for which the growth inhibition is 87% (active).

As for `CCOC(=O)C1=C(N)N(S(=O)(=O)c2ccc(C)cc2)CCC(C(=O)OC)=C1`, the growth inhibition was -4%.

Take `CC(C)=CC(=O)OC(CCCc1ccccc1)c1ccc2c(c1)OCO2` (stereo not given): the growth inhibition is 33%.

Regarding `OCCN(CCO)c1cc(/C=C/c2ccnc3ccccc23)nc2ccccc12`, the growth inhibition is -13%.

As for `CCCCCCCCCCCC(=O)OCC1CO1` (stereo not given), the growth inhibition is -44%.

As for `CCCCCCCCCCCCCCCCCC1=NCCN1`, the growth inhibition is 98% (active).

`CC(=O)OCC1OC(OC2C=C(O[Si](C)(C)C)C[C@H]3C(=O)C=CC(=O)[C@@H]23)C(OC(C)=O)C(OC(C)=O)C1OC(C)=O` (stereo not given in full): the growth inhibition was 93% (active).

In the case of `C[C@]12CC[C@H]3[C@@H](CCC4=CC(=O)CC[C@@]43C)[C@@H]1CC[C@@H]2C(=O)C=O`, the growth inhibition is 17%.

Consider `CCCCCC(O)C(C)CO` (stereo not given), for which the growth inhibition was -1%.

`CC(=O)Oc1ccc(-c2ccccc2)cc1Br`: the growth inhibition was 98% (active).

In the case of `COC(=O)C(Cc1cccc(O)c1)NC(=O)C(CC(=O)OCc1ccccc1)NC(=O)OCc1ccccc1` (stereo not given) (Cbz-Asp(OBn)-[mTyr]-OMe; configuration not given here), the growth inhibition was 55%.

For `CCC(CO)Nc1nc2cc(Br)ccc2c2ccc(Br)cc12` (stereo not given), the growth inhibition is 94% (active).

In the case of `Cc1cc(Br)ccc1NC(=O)/C=C/C(=O)O`, the growth inhibition was -13%.

On to `CCO/C=C1N=C(/C=C/c2ccccc2Cl)OC/1=O`, for which the growth inhibition was 81% (active).

For `O=S(=O)(Nc1ccccc1C(F)(F)F)c1ccc(F)cc1`, the growth inhibition was 61%.

With `N#CSCC(=O)c1ccc2ccccc2c1`, the growth inhibition is 98% (active).

Take `O=[N+]([O-])/C(Cl)=C(\Nc1ccccc1)C(Cl)=C(Cl)Cl`: the growth inhibition was 99% (active).

Consider `C/C(=N/NC(=O)c1ccccc1S(N)(=O)=O)C(CN1CCCCC1)C(C1=C(O)C2C=CC=CC2OC1=O)c1ccccc1` (stereo not given), for which the growth inhibition was 31%.

In the case of `N#Cc1c([N+](=O)[O-])cc(C(F)(F)F)cc1[N+](=O)[O-]`, the growth inhibition is 100% (active).

As to `CCCCCCCCCCCCO`, the growth inhibition was 51%.

As to `S=C(N/N=C/c1ccccn1)N1CC2CCC(CC2)C1`, the growth inhibition was 99% (active).

On to `ClC1(c2ccccc2)c2ccccc2-c2ccccc21`, for which the growth inhibition was 98% (active).

On to `Cc1ccc(SCC#CC#CCS(=O)c2ccc(C)cc2)cc1` (stereo not given), for which the growth inhibition is 98% (active).

For the compound `CCCCCCCOc1ccc(C=O)cc1OC`, the growth inhibition was 38%.
